A word on the inhibition: it is the drop in the measured response relative to a control, in per cent.

The record followed here is ChEMBL document CHEMBL3433997, “St. Jude Leishmania screening dataset” (2016).

Holding throughout (type): functional
For test [1], the target named is Solute carrier family 2, facilitated glucose transporter member 1 (Homo sapiens) (UniProt P11166). Kind of test: ST_JUDE_LEISH: Cytotoxicity at 2uM final concentration against transgenic Leishmania Mexicana promastigotes LmGLUT1 that are glucose transport deficient and complemented with the human glucose transporter GLUT1. Activity is measured by DNA content using SYBR green in vitro.

The target of test [2] is Hexose transporter 1 (Plasmodium falciparum) (UniProt O97467). Kind of test: ST_JUDE_LEISH: Cytotoxicity at 2uM final concentration against transgenic Leishmania Mexicana promastigotes LmPfHT that are glucose transport deficient and complemented with the Plasmodium falciparum hexose transporter. Activity is measured by DNA content using SYBR green in vitro.
Test [3] concerns the target Glucose transporter (Leishmania mexicana) (UniProt O61059). Kind of test: ST_JUDE_LEISH: Cytotoxicity at 2uM final concentration against transgenic Leishmania Mexicana promastigotes LmGT2 that are glucose transport deficient and complemented with the L. Mexicana glucose transporter 2. Activity is measured by DNA content using SYBR green in vitro.

Sequence of Solute carrier family 2, facilitated glucose transporter member 1 (Homo sapiens) (P11166 whole entry): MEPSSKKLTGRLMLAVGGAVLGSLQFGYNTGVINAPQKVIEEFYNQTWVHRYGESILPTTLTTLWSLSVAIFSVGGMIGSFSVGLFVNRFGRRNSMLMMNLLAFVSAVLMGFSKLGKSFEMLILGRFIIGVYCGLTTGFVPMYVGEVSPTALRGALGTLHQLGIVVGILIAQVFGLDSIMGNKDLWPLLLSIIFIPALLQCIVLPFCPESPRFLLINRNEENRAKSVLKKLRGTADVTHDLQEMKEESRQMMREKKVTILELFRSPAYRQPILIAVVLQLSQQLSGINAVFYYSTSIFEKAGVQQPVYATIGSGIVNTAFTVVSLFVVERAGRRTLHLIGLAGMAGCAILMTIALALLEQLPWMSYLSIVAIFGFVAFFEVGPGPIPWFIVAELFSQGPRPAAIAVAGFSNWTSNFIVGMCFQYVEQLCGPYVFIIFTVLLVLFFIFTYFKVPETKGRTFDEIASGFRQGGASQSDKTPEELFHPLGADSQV

In the case of `COc1ccc(CCn2c(=N)c(C(=O)NCc3ccccc3)cc3c(=O)n4cccc(C)c4nc32)cc1`, the figures for the inhibition in test [1], in test [2] and in test [3] were 12.7%, 13.6% and 7.48%, respectively.

Regarding `CCCC1N=C(N)N=C(N)N1c1ccc(OC)cc1` (stereo unspecified), the figures for the inhibition in test [1], in test [2] and in test [3] were 1.53%, -0.34% and 1.56%, respectively.

As to `Clc1ccc(-c2nc3cc(-c4ccc5nc(-c6ccc(Cl)cc6)[nH]c5c4)ccc3[nH]2)cc1`, the inhibition came to 11.2% in test [1], 12.2% in test [2] and 8.04% in test [3].

Turning to `NC1CCCN(Cc2cccc(-c3ccc(-c4nc5ccccc5[nH]4)cc3)c2)C1` (stereo unspecified), the inhibition in test [1] worked out at 7.18%; in test [2] it was 5.94%; in test [3] it was 8.63%.

`CCN(CC)CCN(Cc1ccc(-c2ccc(C(F)(F)F)cc2)cc1)C(=O)Cn1c(CCc2cccc(F)c2F)cc(=O)cc1-c1ccccc1`: the results for the inhibition in test [1], in test [2] and in test [3] were 1.88%, 3.45% and -1.71%, respectively.

For the compound `O=C(Nc1cccc(CCNCc2ccccc2)c1)Nc1cccc2ccccc12`, the inhibition amounted to 10.3% in test [1], 11% in test [2] and 10.9% in test [3].

For `COc1ccccc1CCN(C)CCN1CCC(NC(=O)c2ccc(-c3ccc(C(F)(F)F)cc3)cc2)CC1`, the figures for the inhibition in test [1], in test [2] and in test [3] were 1.81%, 1.97% and 1.05%, respectively.

With `CC1(C)NC(N)=NC(=N)N1OCCCCOc1ccc(Cl)cc1C1CCCCC1`, the values for the inhibition in test [1], in test [2] and in test [3] were 18%, 26.4% and 11.5%, respectively.

As for `O=C(/C=C/c1ccc(Cl)c(Cl)c1)NCCCCCCN1CCCN(C(=O)Nc2ccc(Cl)c(Cl)c2)CC1`, the inhibition was 2.36% in test [1], 2.49% in test [2] and -2.06% in test [3].

In the case of `COc1ccc(NC(=O)[C@H](Cc2ccccc2)Nc2cc(C)nc(NCCc3ccc(F)cc3)n2)cc1`, the inhibition in test [1] was found to be 11.8%; in test [2], 13%; in test [3], 10%.

For the compound `COc1ccccc1C1CCN(CCCCNC(=O)c2ccc(NC(=O)c3ccc(Cl)cc3)cc2)CC1`, the results for the inhibition in test [1], in test [2] and in test [3] were 1.27%, 3.41% and 2.05%, respectively.

For `CC1(C)NC(N)=NC(=N)N1OCCc1ccccc1`, the inhibition was found to be 1.18% in test [1], 0.77% in test [2] and 0.66% in test [3].

Take `CCN(CC)CCNc1c2ccc(Cl)cc2nc2ccc(OC)nc12`: the values for the inhibition in test [1], in test [2] and in test [3] were 3.46%, 3.09% and 3.99%, respectively.

Turning to `CCc1c[nH]c2c(N(c3ccccc3)S(C)(=O)=O)cc(C(=O)N[C@@H](Cc3ccccc3)[C@H](O)CNCc3cccc(C(F)(F)F)c3)cc12`, the inhibition was 1.52% in test [1], 1.54% in test [2] and -2.38% in test [3].

For `Cc1c(C)n(Cc2ccccc2)c2ncnc(OC3CCN(CC(=O)NCC4CC4)CC3)c12`, the inhibition in test [1] amounted to 1.84%; in test [2], 0.12%; in test [3], 0.21%.

In the case of `Nc1ccn([C@@H]2O[C@H](COC(c3ccccc3)(c3ccccc3)c3ccccc3)[C@@H](O)[C@@H]2O)c(=O)n1`, the inhibition in test [1] amounted to 3.1%; in test [2], 4.86%; in test [3], 4.4%.

Regarding `O=C(/C=C/c1ccc(Cl)c(Cl)c1)NCCCCCN1CCC(NC(=S)Nc2cccc(Cl)c2)CC1`, the inhibition was 2.06% in test [1], 0.6% in test [2] and -0.54% in test [3].

In the case of `Cc1ccc(Oc2c(-c3ccccc3CN3CCCC3CN(C)C)cnn(C)c2=O)cn1` (stereo unspecified), the inhibition came out at 6.33% in test [1], 4.63% in test [2] and 5.57% in test [3].

With `COc1ccc(CCNCCCCCNCCc2ccc(Cl)cc2)cc1OC`, the inhibition in test [1] stood at 7.58%; in test [2], 6.09%; in test [3] it was 6.63%.

In the case of `COc1ccc2ncc(F)c([C@@H](O)CN3CCC(NCc4cc(C#N)c5c(c4)CCO5)CC3)c2n1`, the figures for the inhibition in test [1], in test [2] and in test [3] were 3.43%, 3.05% and 0.58%, respectively.

Regarding `Cc1cc(N[C@@H](CC(C)C)C(=O)NCc2cccc(F)c2)nc(NCC2CCCCC2)n1`, the inhibition was found to be 5.8% in test [1], 4.61% in test [2] and 2.2% in test [3].

For the compound `O=C(/C=C/c1ccc(Cl)c(Cl)c1)NCCCCCN1CCC(NC(=O)Nc2ccc(F)cc2F)CC1`, the results for the inhibition in test [1], in test [2] and in test [3] were 1.35%, 2.88% and 1.33%, respectively.

In the case of `COc1ccc(Cl)cc1N1CCN(CCCNC(=O)c2ccc(-c3nc4ccc(C(F)(F)F)cc4[nH]3)c(C)c2)CC1`, the results for the inhibition in test [1], in test [2] and in test [3] were 2.82%, 0.02% and 0.17%, respectively.

As to `CNCCNCc1ccc(-c2cccc(-c3nc4cc(F)ccc4[nH]3)c2)cc1`, the inhibition in test [1] is 2.53%; in test [2] it was 3.78%; in test [3], 3.03%.

In the case of `C#CC(C)(CO)N1CCCC1` (stereo unspecified), the results for the inhibition in test [1], in test [2] and in test [3] were 1.89%, 4.77% and 1.64%, respectively.

As to `CCc1cc(I)c2c(c1)C(NCCCNc1cc(=O)c3ccccc3[nH]1)CCN2` (stereo unspecified), the inhibition in test [1] worked out at 2.28%; in test [2] it was 4.39%; in test [3], 1.86%.

With `CCC(C)CNC(=O)CN1CN(c2ccccc2)C2(CCN(C(=O)c3ccc(Br)cc3)CC2)C1=O` (stereo unspecified), the results for the inhibition in test [1], in test [2] and in test [3] were 0.35%, -0.13% and 0.82%, respectively.

For the compound `CCN(CC)CCN(Cc1ccc(-c2ccc(C(F)(F)F)cc2)cc1)C(=O)Cn1c(CCc2ccc(F)c(F)c2)nc(=O)c2ccccc21`, the figures for the inhibition in test [1], in test [2] and in test [3] were 1.89%, 0.22% and 1.08%, respectively.

In the case of `Fc1ccc(-c2cc(NCCCn3ccnc3)nc(-c3cccnc3)n2)cc1`, the inhibition in test [1] came out at 1.99%; in test [2], 0.82%; in test [3], 2.67%.

Consider `CCCCCC(=O)N1CCOC(CCN2CCC(c3ccccc3)CC2)(c2ccc(Cl)c(Cl)c2)C1` (stereo unspecified), for which the figures for the inhibition in test [1], in test [2] and in test [3] were 2.57%, 3.27% and 0.92%, respectively.

For `COc1ccc(C)c(Nc2ccnc(Nc3cccc(-c4nc5ccccc5[nH]4)c3)n2)c1`, the inhibition stood at 3.82% in test [1], 1.79% in test [2] and 2.68% in test [3].

For the compound `CC(C)CCCC(C)NC[C@@H](O)[C@H](Cc1ccccc1)NC(=O)c1cc(N2CCCC2=O)cc(N(c2ccccc2)S(C)(=O)=O)c1` (stereo partly specified), the inhibition in test [1] came out at 1.85%; in test [2] it was 2.61%; in test [3] it was 1.65%.
